molecular target: ScBbc1; experiment: SPOT peptide array binding signal intensity (averaged, normalized) (arbitrary units (background-subtracted, floor 0; scale differs between SH3 domains)); higher = stronger binding of the SH3 domain to the peptide
How it was run: (§1)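 Binding signal is given in arbitrary units that differ between domains and is the normalized, background-subtracted spot intensity averaged across replicates. Each GST-SH3 fusion from one of four yeast species was made in E. coli BL21(DE3), purified on glutathione Sepharose and incubated at 10 μg/ml overnight at 4°C on cellulose-bound synthetic 15-mer peptides in which cysteines were replaced by serines. Detection used anti-GST antibody, an HRP anti-mouse secondary and luminol, followed by imaging and Genespotter quantification.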

Row | Binder | SPOT peptide array binding signal intensity
1 | ANNQGPPNLPARDKS | 2

molecular target: ScBem1-D1; experiment: as above
How it was run: as §1

Row | Binder | SPOT peptide array binding signal intensity
2 | ANNQGPPNLPARDKS | ≤ 0

molecular target: ScBzz1-D1; experiment: as above
How it was run: as §1

Row | Binder | SPOT peptide array binding signal intensity
3 | ANNQGPPNLPARDKS | 5

molecular target: ScBzz1-D2; experiment: as above
How it was run: as §1

Row | Binder | SPOT peptide array binding signal intensity
4 | ANNQGPPNLPARDKS | 1

molecular target: ScCyk3; experiment: as above
How it was run: as §1

Row | Binder | SPOT peptide array binding signal intensity
5 | ANNQGPPNLPARDKS | ≤ 0

molecular target: ScFus1; experiment: as above
How it was run: as §1

Row | Binder | SPOT peptide array binding signal intensity
6 | ANNQGPPNLPARDKS | 2

molecular target: ScHof1; experiment: as above
How it was run: as §1

Row | Binder | SPOT peptide array binding signal intensity
7 | ANNQGPPNLPARDKS | 2

molecular target: ScHse1; experiment: as above
How it was run: as §1

Row | Binder | SPOT peptide array binding signal intensity
8 | ANNQGPPNLPARDKS | 42.5

molecular target: ScLsb1; experiment: as above
How it was run: as §1

Row | Binder | SPOT peptide array binding signal intensity
9 | ANNQGPPNLPARDKS | 645

molecular target: ScLsb2; experiment: as above
How it was run: as §1

Row | Binder | SPOT peptide array binding signal intensity
10 | ANNQGPPNLPARDKS | 5

molecular target: ScLsb3; experiment: as above
How it was run: as §1

Row | Binder | SPOT peptide array binding signal intensity
11 | ANNQGPPNLPARDKS | 7290

molecular target: ScLsb4; experiment: as above
How it was run: as §1

Row | Binder | SPOT peptide array binding signal intensity
12 | ANNQGPPNLPARDKS | 4380

molecular target: ScMyo3; experiment: as above
How it was run: as §1

Row | Binder | SPOT peptide array binding signal intensity
13 | ANNQGPPNLPARDKS | ≤ 0

molecular target: ScMyo5; experiment: as above
How it was run: as §1

Row | Binder | SPOT peptide array binding signal intensity
14 | ANNQGPPNLPARDKS | ≤ 0

molecular target: ScNbp2; experiment: as above
How it was run: as §1

Row | Binder | SPOT peptide array binding signal intensity
15 | ANNQGPPNLPARDKS | ≤ 0

molecular target: ScPex13; experiment: as above
How it was run: as §1

Row | Binder | SPOT peptide array binding signal intensity
16 | ANNQGPPNLPARDKS | 472

molecular target: ScRvs167; experiment: as above
How it was run: as §1

Row | Binder | SPOT peptide array binding signal intensity
17 | ANNQGPPNLPARDKS | 2820

molecular target: ScSho1; experiment: as above
How it was run: as §1

Row | Binder | SPOT peptide array binding signal intensity
18 | ANNQGPPNLPARDKS | ≤ 0

molecular target: ScSla1-D1-D2; experiment: as above
How it was run: as §1

Row | Binder | SPOT peptide array binding signal intensity
19 | ANNQGPPNLPARDKS | ≤ 0

molecular target: ScSla1-D3; experiment: as above
How it was run: as §1

Row | Binder | SPOT peptide array binding signal intensity
20 | ANNQGPPNLPARDKS | 0.75

molecular target: SpAbp1-D1; experiment: as above
How it was run: as §1

Row | Binder | SPOT peptide array binding signal intensity
21 | ANNQGPPNLPARDKS | ≤ 0

molecular target: SpBbc1; experiment: as above
How it was run: as §1

Row | Binder | SPOT peptide array binding signal intensity
22 | ANNQGPPNLPARDKS | ≤ 0

molecular target: SpBzz1-D1; experiment: as above
How it was run: as §1

Row | Binder | SPOT peptide array binding signal intensity
23 | ANNQGPPNLPARDKS | 6

molecular target: SpBzz1-D2; experiment: as above
How it was run: as §1

Row | Binder | SPOT peptide array binding signal intensity
24 | ANNQGPPNLPARDKS | ≤ 0

molecular target: SpCyk3; experiment: as above
How it was run: as §1

Row | Binder | SPOT peptide array binding signal intensity
25 | ANNQGPPNLPARDKS | ≤ 0

molecular target: SpHof1; experiment: as above
How it was run: as §1

Row | Binder | SPOT peptide array binding signal intensity
26 | ANNQGPPNLPARDKS | 0.5

molecular target: SpHof1-2; experiment: as above
How it was run: as §1

Row | Binder | SPOT peptide array binding signal intensity
27 | ANNQGPPNLPARDKS | 5.5

molecular target: SpHof1-3; experiment: as above
How it was run: as §1

Row | Binder | SPOT peptide array binding signal intensity
28 | ANNQGPPNLPARDKS | 6.75

molecular target: SpHse1; experiment: as above
How it was run: as §1

Row | Binder | SPOT peptide array binding signal intensity
29 | ANNQGPPNLPARDKS | ≤ 0

molecular target: SpLsb1; experiment: as above
How it was run: as §1

Row | Binder | SPOT peptide array binding signal intensity
30 | ANNQGPPNLPARDKS | 91

molecular target: SpLsb4; experiment: as above
How it was run: as §1

Row | Binder | SPOT peptide array binding signal intensity
31 | ANNQGPPNLPARDKS | 6520

molecular target: SpMyo1; experiment: as above
How it was run: as §1

Row | Binder | SPOT peptide array binding signal intensity
32 | ANNQGPPNLPARDKS | ≤ 0

molecular target: SpNbp2; experiment: as above
How it was run: as §1

Row | Binder | SPOT peptide array binding signal intensity
33 | ANNQGPPNLPARDKS | ≤ 0

molecular target: SpPex13; experiment: as above
How it was run: as §1

Row | Binder | SPOT peptide array binding signal intensity
34 | ANNQGPPNLPARDKS | ≤ 0

molecular target: SpRvs167; experiment: as above
How it was run: as §1

Row | Binder | SPOT peptide array binding signal intensity
35 | ANNQGPPNLPARDKS | 3210

molecular target: SpSla1-D1-D2; experiment: as above
How it was run: as §1

Row | Binder | SPOT peptide array binding signal intensity
36 | ANNQGPPNLPARDKS | ≤ 0

molecular target: SpSla1-D3; experiment: as above
How it was run: as §1

Row | Binder | SPOT peptide array binding signal intensity
37 | ANNQGPPNLPARDKS | ≤ 0

From the supplement of paper PMC4466140
